# According to PubChem BioAssay (NCATS):
# Results filed as inconclusive are left out. The source made the active and inactive calls. Calls follow the shape of the dose curve; as a rule, active = well fitted activation curve with a large enough effect; inconclusive = small, poorly fitted or top-dose-only effect, or effect the other way; inactive = flat fitted curve, though single readings scatter.
# Assay: Cellular Toxicity (caspase-3) NIH 3T3 (AID 666);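 also: caspase signal read after 16 h compound exposure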
# Details: NIH 3T3 caspase-3 activation, apoptosis/toxicity, 0% DMSO, 100% is 100 µM tamoxifen; series mostly up to 92.2 µM
# Excerpt: NIH Chemical Genomics Center [NCGC]
# NIH Molecular Libraries Screening Centers Network [MLSCN]
# National Institutes of Environmental Health Sciences [NIEHS]
# National Toxicology Program [NTP]
# We have developed a 1536-well cell-based assay for quantitative high throughput screening (qHTS) against a number of cell lines to determine in vitro caspase 3/7 of small molecules. This particular assay uses the NIH 3T3 cell line which is derived from mouse fibroblasts.
# NCGC Assay Protocol Summary:
# The Caspase-Glo 3/7 assay (Promega) is a homogeneous method to measure caspase-3 and caspase-7 activities in cultured cells. The quantitation of caspase 3/7 activity is based on the cleavage of a peptide-aminoluciferin substrate. After caspase cleaves the substrate the free aminoluciferin is liberated and serves as the substrate of luciferase, which generates the light. The luminescent signal is proportional to amount of caspase 3/7 activity present.
# Using the Caspase-Glo 3/7 assay, the amount of caspase 3/7 activity was measured in the NIH 3T3 cell line with complete culture medium following compound treatment for 16 hours. The assay was performed in opaque white 1536-well plates. In the screen, tamoxifen and doxorubicin were used as positive controls. Library compounds were measured for their ability to cause the activation of caspase 3/7 in the cell line, as reflected by an increase in luminescence signal, in a concentration-dependent manner. Data were normalized to the controls for basal activity (DMSO only) and 100% stimulation (100 uM tamoxifen). AC50 values were determined from concentration-response data modeled with the standard Hill equation.
# qHTS protocol for caspase 3/7 assay in NIH 3T3 cells
# [Step] [Parameter] [Value] [Description]
# 1. Reagent; 5 uL; 1000 NIH 3T3 cells/well
# 2. Time; 5 hr; 37 °C incubation
# 4. Controls; 23 nL; Tamoxifen 0.23 uM to 100 uM & Doxorubicin 7.0 pM to 100 uM
# 5. Time; 16 hr; 37 °C incubation
# 6. Reagent; 5 uL; Caspase-Glo 3/7 reagent
# 7. Time; 20 min; Room Temperature
# 8. Detection; Luminescence; Viewlux plate reader
# Keywords: caspase 3/7, apoptosis, NIH 3T3 cell line, luminescence, NTPHTS, NTPHTS_NCGC, NIEHS, EPA, DSSTox, MLSMR, MLSCN, NIH Roadmap, qHTS, NCGC
row,SMILES,outcome
1,CNC(=O)O/N=C/C(C)(C)SC,inactive
2,c1ccc2c(c1)CCCC2,inactive
3,CC(O)CCl (stereo not given),inactive
4,Clc1cc(Cl)c(-c2cc(Cl)c(Cl)cc2Cl)cc1Cl,inactive
5,Cc1ccc2ccccc2c1,inactive
6,ClC1=C(Cl)C2(Cl)C3C4C=CC(C4)C3C1(Cl)C2(Cl)Cl (stereo not given),inactive
7,c1ccc(N=Nc2ccccc2)cc1,inactive
8,Brc1ccc(Oc2cc(Br)c(Br)cc2Br)c(Br)c1,inactive
9,CCOP(=S)(OCC)SCSC(C)(C)C,inactive
10,O=C1C(Cl)=C(Cl)C(=O)C(Cl)=C1Cl,inactive
11,COP(=S)(OC)Oc1ccc([N+](=O)[O-])cc1,inactive
12,Clc1cccc(C(Cl)(Cl)Cl)n1,inactive
13,O=NN(c1ccccc1)c1ccccc1,inactive
14,C=C(C)C#N,inactive
15,C=CC(C)=O,inactive
16,C=CC(=O)OCC,inactive
17,COC1=CC(=O)OC(CCc2ccccc2)C1 (stereo not given),inactive
18,Oc1ccc(Cl)cc1Cl,inactive
19,Cc1ccc([N+](=O)[O-])cc1C,inactive
20,COc1ccc(N)cc1,inactive

row,SMILES,outcome
1,C[N+](C)(C)Cc1ccccc1,inactive
2,ClC(Cl)=C(Cl)C(Cl)=C(Cl)Cl,inactive
3,ClC1=C(Cl)C2(Cl)C3C4CC(C5OC45)C3C1(Cl)C2(Cl)Cl (stereo not given),inactive
4,Clc1nc(Cl)nc(Nc2ccccc2Cl)n1,inactive
5,ClC1=C(Cl)C2(Cl)C3C(Cl)C=CC3C1(Cl)C2(Cl)Cl (stereo not given),inactive
6,C=CC(N)=O,inactive
7,C=CCc1ccc(OC)cc1,inactive
8,CCCC(=O)Cl,inactive
9,O=S1OCC2C(CO1)C1(Cl)C(Cl)=C(Cl)C2(Cl)C1(Cl)Cl (stereo not given),inactive
10,CCNc1nc(Cl)nc(NC(C)C)n1,inactive
11,NC(=S)Nc1ccccc1,inactive
12,S=C=Nc1cccc2ccccc12,inactive
13,C=CCc1ccc2c(c1)OCO2,inactive
14,C=CCOC(=O)c1ccccc1N,inactive
15,C=CC(=C)C,inactive
16,O=NN(CCO)CCO,inactive
17,O=C(Cl)/C=C/C(=O)Cl,inactive
18,COC(=O)NC(=S)Nc1ccccc1NC(=S)NC(=O)OC,inactive
19,c1ccc(OP(Oc2ccccc2)Oc2ccccc2)cc1,inactive
20,ClC(Cl)=C(Cl)Cl,inactive
